Source: PubChem BioAssay (EPA / NIEHS)
Several values for one entry are separate records, joined by “and”; a condition that tells them apart may be missing. Identical values can stand only once. A structure can be active in one record and inactive in another. Activity calls are given as the source filed them. The calls were made as follows: active = hit-call score of the fitted dose curve at least 0.9, where 1 is the maximum; inactive = score below 0.9.

Assays:
[1] = ATG_CRE_CIS: Attagene CIS-FACTORIAL HepG2 Assay for human cAMP Responsive Element (CRE) binding protein 3 (AID 2282926); details: HepG2 CRE cis-reporter, Attagene multiplexed mRNA; actives raise or lower the signal
How it was run: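 Endogenous CRE-binding activity in HepG2 is reported through a cis-regulated transfected reporter. Following a day of exposure, mRNA levels are determined by reverse transcription PCR and fluorescent fragment analysis; fits run in both directions versus DMSO.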

[2] = biological target: CCAAT/enhancer-binding protein beta (Homo sapiens) (UniProt P17676); test: ATG_C_EBP_CIS: Attagene CIS-FACTORIAL HepG2 Assay for human CCAAT/Enhancer Binding Protein (C/EBP) beta (AID 2282927); details: HepG2 Attagene cis-factorial transcription factor reporter; actives raise or lower the signal
Sequence of CCAAT/enhancer-binding protein beta (Homo sapiens) (P17676 whole entry, looked up): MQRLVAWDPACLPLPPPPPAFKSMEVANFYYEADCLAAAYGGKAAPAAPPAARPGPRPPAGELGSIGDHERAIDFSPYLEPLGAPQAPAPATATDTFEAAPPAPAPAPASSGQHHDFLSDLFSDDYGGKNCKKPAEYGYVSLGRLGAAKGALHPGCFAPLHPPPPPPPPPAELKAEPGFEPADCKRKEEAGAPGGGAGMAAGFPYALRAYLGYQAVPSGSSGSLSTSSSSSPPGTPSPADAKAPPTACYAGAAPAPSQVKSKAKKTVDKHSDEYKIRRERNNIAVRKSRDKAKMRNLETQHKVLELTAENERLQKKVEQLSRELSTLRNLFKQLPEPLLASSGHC
How it was run: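 Transiently transfected HepG2 (MRTU library, endogenous TF-driven promoters); 24 h dosing; total RNA → oligo(dT) RT → PCR → 6-FAM primer extension → HpaI digest → CE; fit bidirectionally vs DMSO.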

[3] = ATG_CMV_CIS: Attagene CIS-FACTORIAL HepG2 Assay for human CMV (Internal Marker) (AID 2282928); details: HepG2 CMV promoter reporter, transcription factor profiling; actives raise or lower the signal;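 also: endpoint acts as a background internal control marker rather than a target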
How it was run: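 After transient transfection of HepG2 with reporter transcription units driven by cis-regulatory promoters, cells receive test chemical for 24 h. Labeled reporter amplicons, digested with HpaI, are sized and quantified by capillary electrophoresis against DMSO.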

[4] = ATG_DR4_LXR_CIS: Attagene CIS-FACTORIAL HepG2 Assay for human Liver X Receptor (LXR), DR4 submotif (AID 2282929); details: HepG2 Attagene DR4 cis-reporter, mRNA transcription; actives raise or lower the signal
How it was run: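 Readout: reporter transcript fluorescence after RT-PCR and capillary electrophoresis, fitted bidirectionally against DMSO controls. Human HepG2 liver cells carried transiently transfected multiplexed reporter constructs; endogenous transcription factor activity measured 24 h post-dosing.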

[5] = biological target: Aryl hydrocarbon receptor (Homo sapiens) (UniProt P35869); test: ATG_Ahr_CIS: Attagene CIS-FACTORIAL HepG2 Assay for human Aryl Hydrocarbon Receptor (Ahr) (AID 2282930); details: HepG2 AhR cis-factorial reporter transcription; actives raise or lower the signal
Sequence of Aryl hydrocarbon receptor (Homo sapiens) (P35869 whole entry, looked up): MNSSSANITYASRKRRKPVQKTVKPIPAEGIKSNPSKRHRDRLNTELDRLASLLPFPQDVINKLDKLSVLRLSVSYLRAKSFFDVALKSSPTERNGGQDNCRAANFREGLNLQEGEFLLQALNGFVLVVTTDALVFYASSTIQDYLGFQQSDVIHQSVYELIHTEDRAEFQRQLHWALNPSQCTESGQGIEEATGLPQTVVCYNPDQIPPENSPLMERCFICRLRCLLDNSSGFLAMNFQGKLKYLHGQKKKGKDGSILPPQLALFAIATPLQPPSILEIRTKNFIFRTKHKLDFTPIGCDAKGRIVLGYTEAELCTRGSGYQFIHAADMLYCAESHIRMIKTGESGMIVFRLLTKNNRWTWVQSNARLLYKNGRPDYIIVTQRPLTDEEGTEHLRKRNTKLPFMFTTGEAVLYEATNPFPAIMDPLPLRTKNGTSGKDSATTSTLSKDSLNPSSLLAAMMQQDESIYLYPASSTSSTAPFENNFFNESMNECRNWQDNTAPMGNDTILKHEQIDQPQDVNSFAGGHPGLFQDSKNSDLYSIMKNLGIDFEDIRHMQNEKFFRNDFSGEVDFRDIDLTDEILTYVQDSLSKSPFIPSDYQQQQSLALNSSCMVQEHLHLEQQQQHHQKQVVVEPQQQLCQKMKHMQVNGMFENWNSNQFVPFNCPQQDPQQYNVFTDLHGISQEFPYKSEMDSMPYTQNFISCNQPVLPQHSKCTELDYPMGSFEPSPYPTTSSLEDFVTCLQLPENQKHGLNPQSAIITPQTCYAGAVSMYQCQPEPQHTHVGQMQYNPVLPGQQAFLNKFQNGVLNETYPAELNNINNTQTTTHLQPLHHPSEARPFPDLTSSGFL
How it was run: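 Read-out: reporter mRNA quantified by RT-PCR with fluorescent primer extension and capillary electrophoresis. Human HepG2 liver cells carried transfected cis-promoter reporter units and were exposed to chemical for 24 h; gain or loss fitted relative to DMSO.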

[6] = ATG_AP_1_CIS: Attagene CIS-FACTORIAL HepG2 Assay for human Activator Protein 1 (AP-1) (AID 2282931); details: HepG2 Attagene cis-factorial AP-1 reporter mRNA; actives raise or lower the signal
How it was run: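 Reporter transcripts were measured 24 h after dosing by RT-PCR and capillary electrophoresis of fluorescent fragments. Cells: HepG2 carrying transfected cis-regulated reporter constructs reading endogenous factor activity. Gain or loss fitted against DMSO.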

[7] = ATG_AP_2_CIS: Attagene CIS-FACTORIAL HepG2 Assay for human Activator Protein 2 (AP-2) (AID 2282932); details: HepG2 AP-2 cis-reporter, Attagene transcription factor profiling; actives raise or lower the signal
How it was run: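 HepG2 cells transiently transfected with cis-element reporter units and exposed for 24 h. Reporter mRNA measured by RT-PCR, FAM labelling, HpaI digestion and capillary electrophoresis. Changes in either direction fitted relative to DMSO.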

[8] = ATG_BRE_CIS: Attagene CIS-FACTORIAL HepG2 Assay for human Bone Morphogenetic Protein (BMP) Response Element (BRE) (AID 2282933); details: HepG2 BMP response element reporter, Attagene transcription factor profiling; actives raise or lower the signal
How it was run: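 Fluorescence-labelled reporter cDNA fragments, separated by capillary electrophoresis, gave the signal for this component of a 52-readout multiplex. HepG2 cells were transfected, exposed to chemicals for 24 h, and compared with DMSO using bidirectional fitting.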

[9] = biological target: Retinoic acid receptor alpha (Homo sapiens) (UniProt P10276); test: ATG_DR5_RAR_CIS: Attagene CIS-FACTORIAL HepG2 Assay for human Retinoic Acid Receptor Alpha (RARE), DR5 submotif (AID 2282934); details: HepG2 Attagene cis-factorial RARE DR5 reporter, mRNA; actives raise or lower the signal;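 as to AC50: reporter responds to endogenous RAR alpha beta and gamma in HepG2 not RARA alone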
Sequence of Retinoic acid receptor alpha (Homo sapiens) (P10276 whole entry, looked up): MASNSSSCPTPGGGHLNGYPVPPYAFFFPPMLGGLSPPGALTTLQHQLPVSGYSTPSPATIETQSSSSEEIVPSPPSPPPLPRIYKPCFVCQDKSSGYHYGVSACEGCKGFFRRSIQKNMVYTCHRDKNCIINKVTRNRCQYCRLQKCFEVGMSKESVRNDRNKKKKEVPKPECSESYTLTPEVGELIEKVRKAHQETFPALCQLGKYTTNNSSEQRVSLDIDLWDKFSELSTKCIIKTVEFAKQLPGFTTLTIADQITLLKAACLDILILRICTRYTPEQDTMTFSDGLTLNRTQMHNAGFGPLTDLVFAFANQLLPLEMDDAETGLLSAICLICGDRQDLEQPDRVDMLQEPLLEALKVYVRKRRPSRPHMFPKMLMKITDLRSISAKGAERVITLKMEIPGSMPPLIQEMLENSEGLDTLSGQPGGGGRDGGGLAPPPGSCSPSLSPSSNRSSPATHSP
How it was run: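 Read-out: DR5-driven reporter transcript measured by RT-PCR, 6-FAM primer extension, HpaI digest and capillary electrophoresis. Human HepG2 liver cells carry transiently transfected cis-element reporter constructs; dosing lasts 24 h. Gain or loss of signal fitted against DMSO baseline.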

[10] = biological target: Transcription factor E2F1 (Homo sapiens) (UniProt Q01094); test: ATG_E2F_CIS: Attagene CIS-FACTORIAL HepG2 Assay for human E2F Transcription Factor 1 (AID 2282935); details: HepG2 Attagene cis-reporter, E2F reporter RNA transcripts; actives raise or lower the signal
Sequence of Transcription factor E2F1 (Homo sapiens) (Q01094 whole entry, looked up): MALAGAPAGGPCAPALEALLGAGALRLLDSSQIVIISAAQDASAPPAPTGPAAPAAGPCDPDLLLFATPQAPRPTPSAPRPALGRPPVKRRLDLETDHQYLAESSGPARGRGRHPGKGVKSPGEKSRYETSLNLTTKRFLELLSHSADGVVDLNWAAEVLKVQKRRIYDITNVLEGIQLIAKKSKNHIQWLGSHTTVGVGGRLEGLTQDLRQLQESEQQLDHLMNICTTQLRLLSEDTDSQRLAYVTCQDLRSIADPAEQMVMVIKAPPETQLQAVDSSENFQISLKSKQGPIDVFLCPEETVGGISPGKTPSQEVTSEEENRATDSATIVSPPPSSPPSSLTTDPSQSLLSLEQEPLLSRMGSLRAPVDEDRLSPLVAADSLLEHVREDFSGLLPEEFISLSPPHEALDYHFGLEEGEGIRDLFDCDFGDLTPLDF
How it was run: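 Endogenous E2F1 activity read through cis-promoter reporter units transfected into HepG2. After 24 h compound treatment, reporter mRNA measured by RT-PCR, HpaI digestion and capillary electrophoresis. Bidirectional fit versus DMSO.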

[11] = ATG_E_Box_CIS: Attagene CIS-FACTORIAL HepG2 Assay for human Enhancer Box (E-box) (AID 2282936); details: HepG2 E-box cis-reporter transcription, actives raise or lower the signal
How it was run: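 HepG2 cells transiently transfected with multiplexed cis-element reporter units, dosed 24 h; reporter mRNA quantified by RT-PCR, 6-FAM labelling, HpaI digestion and capillary electrophoresis. E-box (USF1) signal fitted bidirectionally vs DMSO.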

[12] = ATG_M_61_CIS: Attagene CIS-FACTORIAL HepG2 Assay for M61 Transcription Factor (Internal Marker) (AID 2282937); details: HepG2 Attagene CIS-FACTORIAL M61 internal marker reporter; actives raise or lower the signal
How it was run: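 Readout: fluorescent reporter mRNA fragments resolved by capillary electrophoresis after RT-PCR. Transiently transfected human HepG2 cells carried MRTU constructs reporting endogenous TF activity; 24 h chemical exposure; gain or loss of signal fitted relative to DMSO.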

[13] = ATG_EGR_CIS: Attagene CIS-FACTORIAL HepG2 Assay for human Early Growth Response 1 (EGR1) (AID 2282938); details: HepG2 Attagene CIS-FACTORIAL EGR reporter mRNA; actives raise or lower the signal
How it was run: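 Read-out: fluorescent reporter-mRNA fragments resolved by capillary electrophoresis after RT-PCR, 24 h post-dose in transiently transfected HepG2. Endogenous transcription-factor activity reported via cis-element-regulated reporter units; gain or loss fitted relative to DMSO.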

[14] = ATG_M_19_CIS: Attagene CIS-FACTORIAL HepG2 Assay for M19 Transcription Factor (Internal Marker) (AID 2282939); details: HepG2 Attagene CIS-FACTORIAL M19 internal marker reporter; actives raise or lower the signal
How it was run: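 HepG2, MRTU transient transfection, 24 h dosing. Total RNA → RT-PCR → 6-FAM primer extension → HpaI digest → CE fluorescence. Bidirectional curve fit, DMSO negative control.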

[15] = ATG_ERE_CIS: Attagene CIS-FACTORIAL HepG2 Assay for Estrogen Response Element (ERE) (AID 2282940); details: HepG2 ERE cis-reporter, Attagene RNA transcript; actives raise or lower the signal
How it was run: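 After a 24 h chemical treatment, RNA from reporter-transfected HepG2 cells is reverse-transcribed, PCR-amplified and fluorescently labelled. Fragments separated by capillary electrophoresis give reporter signal; DMSO serves as negative control.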

[16] = ATG_Ets_CIS: Attagene CIS-FACTORIAL HepG2 Assay for human Erythroblast Transformation Specific (ETS) (AID 2282941); details: HepG2 ETS cis-reporter transcription, actives raise or lower the signal
How it was run: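 Human HepG2 hepatoma cells were transiently transfected with promoter-driven reporter constructs and treated for 24 hours. Reporter transcripts were quantified by RT-PCR with fluorescent primer extension; bidirectional curve fitting used DMSO as reference.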

[17] = biological target: Hepatocyte nuclear factor 3-beta (Homo sapiens) (UniProt Q9Y261); test: ATG_FoxA2_CIS: Attagene CIS-FACTORIAL HepG2 Assay for human Forkhead box A2 (FOXA2) (AID 2282942); details: HepG2 cis-reporter transcription factor activity, 24 h; actives raise or lower the signal
Sequence of Hepatocyte nuclear factor 3-beta (Homo sapiens) (Q9Y261 whole entry, looked up): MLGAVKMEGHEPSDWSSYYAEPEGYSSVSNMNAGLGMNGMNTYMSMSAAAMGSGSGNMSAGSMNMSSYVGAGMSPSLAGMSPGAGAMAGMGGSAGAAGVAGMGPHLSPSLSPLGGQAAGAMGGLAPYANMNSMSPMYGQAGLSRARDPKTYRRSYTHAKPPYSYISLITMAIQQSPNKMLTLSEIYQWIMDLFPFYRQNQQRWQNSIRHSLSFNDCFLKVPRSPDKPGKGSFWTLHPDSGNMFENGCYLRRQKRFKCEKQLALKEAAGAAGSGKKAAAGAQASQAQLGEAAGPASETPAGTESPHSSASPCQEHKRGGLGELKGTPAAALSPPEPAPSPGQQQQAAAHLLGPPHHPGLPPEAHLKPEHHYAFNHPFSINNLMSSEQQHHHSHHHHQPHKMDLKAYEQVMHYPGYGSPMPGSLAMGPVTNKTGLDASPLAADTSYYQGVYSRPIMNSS
How it was run: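 Readout: fluorescent reporter transcripts resolved by capillary electrophoresis after RT-PCR. Transiently transfected HepG2, 24 h compound exposure, endogenous TF activity at cis promoter elements. Gain or loss of signal fitted relative to DMSO.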

[18] = ATG_FoxO_CIS: Attagene CIS-FACTORIAL HepG2 Assay for human Forkhead box O (FoxO) (AID 2282943); details: HepG2 Attagene cis-reporter, FoxO element, mRNA; actives raise or lower the signal
How it was run: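 Read-out: fluorescence of 6-FAM-labelled reporter cDNA fragments resolved by capillary electrophoresis. Transiently transfected HepG2 cells were dosed for 24 h; activity fitted in both directions relative to DMSO controls.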

[19] = ATG_GATA_CIS: Attagene CIS-FACTORIAL HepG2 Assay for human GATA Binding Protein (AID 2282944); details: HepG2 GATA cis-element reporter, Attagene multiplex mRNA; actives raise or lower the signal
How it was run: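 Cells: HepG2, transiently transfected with cis-regulated reporter transcription units. Exposure: 24 h. Detection: RT-PCR plus capillary electrophoresis of FAM-labeled fragments. Analysis: bidirectional, DMSO as baseline.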

[20] = APR_HepG2_NuclearSize_72hr: Apredica 72-hour HepG2 Assay for Nuclear Size (AID 2282925); details: high-content imaging, actives raise or lower the signal
How it was run: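 HepG2 cells dosed 72 h at 0.39–200 uM (10 concentrations, duplicate) in 0.5% v/v DMSO final. Fixed, Hoechst 33342-stained nuclei imaged; nuclear diameter measured by automated image analysis. Bidirectional fit versus DMSO.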

Measured: AC50

N#Cc1nn(-c2c(Cl)cc(C(F)(F)F)cc2Cl)c(N)c1S(=O)C(F)(F)F (stereo not given)
inactive: [1] | [2] | [3] | [4] | [5] | [6] | [7] | [8] | [9] | [10] | [11] | [12] | [13] | [14] | [15] | [16] | [17] | [18] | [19]
active: [1] 17.5 µM | [2] 18.1 µM | [4] 50.5 µM | [6] 9.67 µM | [8] 24.8 µM | [9] 7.78 µM | [11] 29 µM | [13] 35.8 µM

CCON=C(CC)C1=C(O)CC(c2c(C)cc(C)cc2C)CC1=O (stereo not given)
inactive: [20] | [1] | [2] | [3] | [4] | [5] | [6] | [7] | [8] | [9] | [10] | [11] | [12] | [13] | [14] | [15] | [16] | [17] | [18] | [19]

CC(Oc1ccc(Cl)cc1Cl)C(=O)O (stereo not given)
inactive: [20] | [1] | [2] | [3] | [4] | [5] | [6] | [7] | [8] | [9] | [10] | [11] | [12] | [13] | [14] | [15] | [16] | [17] | [18] | [19]

CCCCOC(=O)c1ccccc1C(=O)OCCCC
inactive: [20] | [1] | [2] | [3] | [4] | [5] | [6] | [7] | [8] | [9] | [10] | [11] | [12] | [13] | [14] | [16] | [17] | [18] | [19]
active: [4] 177 µM | [6] 68.2 µM and 85.6 µM | [13] 34.1 µM | [15] 50 µM [middle of 5 runs]

CC(C)C1(C)N=C(c2nc3ccccc3cc2C(=O)O)NC1=O (stereo not given)
inactive: [20] | [1] | [2] | [3] | [4] | [5] | [6] | [7] | [8] | [9] | [10] | [11] | [12] | [13] | [14] | [15] | [16] | [17] | [18] | [19]
